Results as given in PubChem BioAssay AID720565 (National Center for Advancing Translational Sciences (NCATS), 2013).
Where “and” joins values, the source holds several entries; their conditions need not be identical. Equal entries are not always repeated. Results filed as inconclusive are left out. Calls of active or inactive are those of the source. The call rests on the fitted dose curve; in most records, active means well fitted activation curve with a large enough effect; inconclusive means small, poorly fitted or top-dose-only effect; inactive means no such curve, though single readings can be large or run the other way.

Experiment: qHTS for small molecules that induce genotoxicity in ELG1 expressing cells: Confirmatory Assay for Cherry-picked Compounds; further: nearly all actives have a fitted effect of over 35% in size
Conditions: ELG1-luciferase reporter cells, luminescence, 16 h; series mostly up to 46.1 µM
Procedure, shortened: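 Activation readout: ONE-Glo luciferase signal from ELG1 reporter cells, 2,000 per well, after 16 hr compound incubation at 37 C. Increased ELG1-driven luminescence reflects genetic stress.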
Potency means the concentration at half of the fitted maximal effect.

| SMILES | Potency |
| --- | --- |
| Cc1ccccc1-c1nnc(SCC(=O)Nc2cccnc2Cl)o1 | 3.15 µM (active) |
| COc1cc2cc(C)c(SCC(=O)N3CCOCC3)nc2cc1OC | inactive |
| O=C(c1cc2ccccc2[nH]1)c1cc2cc(O)ccc2[nH]1 | 7.05 µM (active) |
| Nc1ccccc1NC(=O)c1ccc(CNC(=O)OCc2cccnc2)cc1 | 2.81 µM (active) |
| O=C(NCc1cccs1)c1cc(-c2ccccc2)on1 | 11.5 µM (active) and 7.06 µM (active) |
| NC(=O)C1CCN(c2cc(-c3ccc4c(c3)OCCCO4)ncn2)CC1 | 9.96 µM (active) |
| CCOC(=O)c1cc(-c2cc(OC)c(OC)c(OC)c2)nc2c1c(=O)[nH]c(=O)n2Cc1ccccc1 | 25 µM (active) |
| O=C(COc1ccccc1Cl)Nc1ccc(-c2nc3ccccc3s2)cc1 | 28.1 µM (active) |
| Cc1noc(C)c1-c1ccc2ncnc(NCc3ccc(F)c(F)c3)c2c1 | 15.8 µM (active) |
| O=C(CSc1nc2ccccc2o1)Nc1ccccc1N1CCCCCC1 | inactive |
| O=C1CCN(Cc2ccccc2)C=C1c1ccc2ccccc2c1 | 14.1 µM (active) |
| O=S(=O)(c1ccc2ccccc2c1)N1CCN(S(=O)(=O)c2c(F)cccc2F)CC1 | 14.1 µM (active) |
| COc1cccc(/C=C/C(=O)OCC(=O)c2ccccc2)c1OC | 3.53 µM (active) |
| COc1cccc([C@@H]2Oc3ccc(OC)cc3C(=O)[C@H]2OC(=O)NS(=O)(=O)c2ccc(C)cc2)c1 | 15.8 µM (active) |
| Cc1nc2cc(-c3ccccc3)nn2c(N)c1-c1ccccc1 | 0.629 µM (active) |
| CCn1c(=O)n(CC)c2cc(S(=O)(=O)N3CCC(c4ccccc4)CC3)ccc21 | inactive |
| CC(=O)Nc1ccc(/C=C/c2sc3ccccc3[n+]2CCCCI)cc1 | 22.3 µM (active) |
| Cc1c(OCc2ccc([N+](=O)[O-])cc2)ccc2c3c(c(=O)oc12)CCC3 | 2.81 µM (active) |
| CCn1c(=O)n(CC)c2cc(S(=O)(=O)N3CCCCC3)c(C)cc21 | inactive |

| SMILES | Potency |
| --- | --- |
| O=C(/C=C/C#Cc1cccc(NS(=O)(=O)c2ccccc2)c1)NO | 3.15 µM (active) |
| CC(C)CN(C)c1ccc(/C=C2\C=Cc3ccccc32)cc1 | 14.1 µM (active) |
| O=C(CSc1nnc(-c2cccc(Cl)c2)o1)Nc1ccc2c(c1)OCCO2 | 15.8 µM (active) |
| COc1ccc(C2CC(c3c(O)cc(C)oc3=O)=NCCS2)c(OC)c1 (stereo not drawn) | 11.2 µM (active) |
| N#Cc1ccc(-c2ccc(-c3nc4ccccc4c(=O)[nH]3)o2)cc1 | inactive |
| CN(C)N=Nc1ccc(/C=C2\C=Cc3ccccc32)cc1 | 3.97 µM (active) |
| O=c1c2ccccc2oc2c1ccc1ccccc12 | 15.8 µM (active) |
| N#Cc1cc2cc3c(cc2nc1SCC(=O)N1CCOCC1)OCO3 | 4.45 µM (active) |
| Nc1ccc(/C=C/c2ccc3cccnc3c2)cc1 | 0.5 µM (active) |
| Cc1ccc(C(=O)NN=CC(=O)c2ccccc2)c(C)c1 | 6.28 µM (active) |
| Cn1cccc1C(=O)Nc1ccc(N2CCOCC2)cc1 | 7.05 µM (active) |
| C(=C\c1nc2ccccc2s1)/c1ccc2c(c1)OCO2 | 0.141 µM (active) |
| COc1ccc(-c2cnc(-c3cccnc3)o2)cc1 | 15.8 µM (active) |
| O=c1cc(-c2ccccc2)oc2ccc(Br)cc12 | 11.2 µM (active) |
| Cn1c2ccccc2c(=O)c2cc(NCCCN3CCOCC3)ccc21 | 17.7 µM (active) |
| Cc1cc(C(=O)COC(=O)C2=COCCO2)c(C)n1-c1ccccc1 | 0.25 µM (active) |
| Cc1cc2ncc(-c3ccccc3)nc2cc1C | 1.41 µM (active) |
| C(=C\c1c[nH]c2ccccc12)/c1ccc2ccccc2n1 | 0.141 µM (active) |
| COc1ccc(C2CC(c3ccncc3)=NN2c2ccc(S(N)(=O)=O)cc2)cc1 (stereo not drawn) | 17.7 µM (active) |
